Assay results as given in PubChem BioAssay AID504616 (Sanford-Burnham Center for Chemical Genomics, 2011).
Some of the results follow.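 Rule for the calls: active = mean activity change at or below -40% when tested at 20 µM; inactive = the rest.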

Test: detection-step artefacts after finished caspase reaction – biochemical, fluorescence, Rh110, 20 µM, artefact control for Apaf-1 activator project, confirmation (AID 504616)
Conditions: quenched caspase reaction, Ex480/Em540, at 20 µM

Fluorescence interference (activity change), inactive:
CCCC(=O)Nc1nc2ccc(NC(=O)c3c(F)c(F)c(OC)c(F)c3F)cc2s1 7.74%, COc1ccccc1OCC(=O)Nc1c2c(nn1-c1ccc(F)cc1)CS(=O)(=O)C2 9.44%, Clc1cccc(-c2nc3nc4ccccc4nc3n2Cc2ccco2)c1 6.33%, CCOCCCNC(=O)c1c[nH]c2cc(C)ccc2c1=O 8.21%, O=c1[nH]cnc2c1c(-c1ccccc1)cn2-c1ccc(F)cc1 13.3%, O=C(Nc1cccc(C(F)(F)F)c1)c1cnccn1 0.73%, C=CC1=C(C(=O)O)N2C(=O)[C@@H](NC(=O)/C(=N\OCC(=O)O)c3csc(N)n3)[C@H]2SC1 11.7%, COc1cc(C2C(C#N)=C(N)Oc3n[nH]c(-c4ccccn4)c32)cc(OC)c1OC (stereo unspecified) 14.4%, O=C(CN1C(=O)C2C3C=CC(C3)C2C1=O)NCCc1ccccc1Cl (stereo unspecified) -3.43%, COc1cccc(C(=O)Nc2ccc(N3CCCC3)cc2)c1 2.88%, CC(C)OCCCNC(=S)N1CCC(C(=O)c2ccc3c(c2)OCCO3)CC1 3.57%, COC(CNC(=O)Cn1ncc2ccsc2c1=O)OC -3.81%, CCOCCc1c(O)nc(SCC(=O)NCc2ccco2)[nH]c1=O -8.32%, O=C(CSc1ccc(-c2ccc(-n3cccn3)cc2)nn1)Nc1ccc([N+](=O)[O-])cc1 2.63%, COc1ccc2c(c1)CCNC2Cc1ccc(OC)c(O)c1 (stereo unspecified) -0.08%, O=C(Nc1cccc(-c2nc3ccccc3[nH]2)c1)c1ccc(C(=O)Nc2cccc(-c3nc4ccccc4[nH]3)c2)cc1 7.06%, COc1ccc(C2c3ccc(O)cc3Oc3ncn(CCCO)c(=N)c32)cc1OC (stereo unspecified) -0.45%, CCOc1ccc(N=C2NC(=O)S/C2=C\c2ccc(O)cc2)cc1 -1.26%, O=[N+]([O-])c1ccc2nc(-c3ccccn3)[nH]c2c1 5.13%, Cc1nn(CC(=O)Nc2ccc(C#N)cc2)c(C)c1[N+](=O)[O-] -2.47%, C=CC1=C(C(=O)O)N2C(=O)[C@@H](NC(=O)/C(=N/OCC(=O)O)c3csc(N)n3)[C@H]2SC1 3.12%
